Among the data in PubChem BioAssay AID1671192 (National Center for Advancing Translational Sciences (NCATS), 2021) are outcome values, retold here.

The target in this assay is Polyunsaturated fatty acid lipoxygenase ALOX15 (Homo sapiens) (UniProt P16050). Description: Counterscreen qHTS for inhibitors of human arachidonate 12S-lipoxygenase (ALOX12): ALOX15 Assay. The procedure, abridged: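 Purified human ALOX15 (15hLO-1) at 40 nM in 25 mM HEPES, 0.01% Triton X-100, pH 7.5, preincubated with compound 15 min at RT. Then 50 uM arachidonic acid for 30 min; hydroperoxide detected by Fe-xylenol orange as the 573/405 nm absorbance ratio.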
A general note: Counterscreens check selectivity or assay interference.

Inconclusive results are not listed. The source made the active and inactive calls. Calls come from the whole dose curve; as a rule, active = well fitted curve in the direction sought with a large enough effect; inconclusive = small, poorly fitted or top-dose-only effect, or another doubt; inactive = no such curve, though single readings can be large or run the other way.

Polyunsaturated fatty acid lipoxygenase ALOX15 (Homo sapiens), sequence (P16050 whole entry, looked up): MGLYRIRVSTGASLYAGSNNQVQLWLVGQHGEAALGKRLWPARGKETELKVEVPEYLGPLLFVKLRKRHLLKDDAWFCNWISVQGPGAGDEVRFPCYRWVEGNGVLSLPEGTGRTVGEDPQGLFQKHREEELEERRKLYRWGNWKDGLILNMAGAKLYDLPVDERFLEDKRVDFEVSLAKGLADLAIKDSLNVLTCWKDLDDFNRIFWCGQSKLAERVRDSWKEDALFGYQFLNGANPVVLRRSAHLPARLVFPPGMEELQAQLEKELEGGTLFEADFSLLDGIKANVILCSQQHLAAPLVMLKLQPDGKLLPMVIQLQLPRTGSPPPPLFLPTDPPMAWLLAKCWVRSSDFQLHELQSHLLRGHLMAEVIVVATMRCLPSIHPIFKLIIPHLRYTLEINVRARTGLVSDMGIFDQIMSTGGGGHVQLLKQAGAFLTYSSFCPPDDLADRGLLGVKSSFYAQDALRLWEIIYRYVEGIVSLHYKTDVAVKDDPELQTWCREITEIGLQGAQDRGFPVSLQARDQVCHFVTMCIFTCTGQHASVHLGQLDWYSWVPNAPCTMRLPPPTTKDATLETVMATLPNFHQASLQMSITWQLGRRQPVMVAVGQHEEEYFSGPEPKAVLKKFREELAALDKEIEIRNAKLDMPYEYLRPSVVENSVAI

Turning to `Cc1noc(C)c1S(=O)(=O)N1CCC(N2CCOC2=O)CC1`, the outcome was inactive. Next, `c1ccc2c(c1)COC1(CCNC1)CN2CC1CCCC1` (stereo not given): “inactive”; `CN1CC(=O)N(C2CCCNCC2)Cc2c1ncnc2N1CCc2ccccc2C1` (stereo not given): “inactive”.

As for `NCc1ccccc1-c1ccc(O)cc1`, the outcome was inactive. To `COc1cccc(N2C(=O)NC(=NC3CCCCC3)C23CCN(C(=O)c2ccccc2OC)C3)c1` (stereo not given) belongs “inactive”; to `COc1ccc(C(=O)N2CCn3c(nnc3C3CCNCC3)C2)cc1`, “inactive”. Next, `CN1CC(=O)N(C2CCNCC2)Cc2c1ncnc2N1CCC(O)CC1`: “inactive”; `O=C1NC(=NC2CCCC2)C2(CCN(CC3CC3)C2)N1c1cccnc1` (stereo not given): “inactive”. Turning to `CC1CCCCC1Nc1ncnc2c1CN(C1CCCNCC1)C(=O)CN2C` (stereo not given), the molecule was classed as inactive.

Regarding `COc1ccc(C(=O)N2CCc3nc(C4CC4)nc(-c4ccc(OC)cc4)c3C2)cc1`, the result was inactive. On to `COc1cccc([S+](=O)([O-])N2CCn3c(nn(-c4cccc(Cl)c4)c3=O)C2)c1`, for which the call was inactive. Next, `O=C1NCCN1C1CCN(Cc2ccc(F)cc2)CC1`: “inactive”. Consider `CCOCCCNc1ncnc2c1CN(C1CCCNC1)C(=O)CN2C` (stereo not given), for which the molecule was classed as inactive. On to `O=C1NCc2ccccc2CC12CCN(Cc1cnc3ccccc3c1)C2` (stereo not given), for which the molecule was classed as inactive. Turning to `CCc1ccc(CN2CCC3(Cc4ccccc4CNC3=O)C2)s1` (stereo not given), the call was inactive. Turning to `CN1CC(=O)N(C2CCCNC2)Cc2c(NC3CCCCCC3)ncnc21` (stereo not given), the call was inactive.

On to `O=C1Nc2ccccc2C12CCN(S(=O)(=O)c1ccccc1)C2` (stereo not given), for which the outcome was inactive. `COc1ccccc1CNc1ncnc2c1CN(C1CCCNCC1)C(=O)CN2C` (stereo not given): the outcome was inactive. In the case of `Cn1nc(C2CCCN2)c2c(C(=O)NCc3ccncc3)cc(C3CC3)nc21` (stereo not given), the molecule was classed as inactive. Consider `O=c1n(-c2ccc(C(F)(F)F)cc2)nc2n1CCN(Cc1ccc(C(F)(F)F)cc1)C2`, for which the outcome was inactive. On to `COc1ccc(N2CC3CCC(C2)N3C(C)=O)cc1`, for which the molecule was classed as inactive. Turning to `O=C(N1CCOCC1)N1CCC(c2nnc3n2CCNC3)CC1`, the molecule was called inactive. For `CN1CC(=O)N(C2CCNCC2)Cc2c1ncnc2N1CCCC1CO` (stereo not given), the result was inactive. With `CN1CC(=O)N(C2CCCNCC2)Cc2c(NCc3ccc4c(c3)OCO4)ncnc21` (stereo not given), the molecule was called inactive. As to `O=C(c1ccccc1)N1CCn2c(nnc2C2CCNCC2)C1`, the result was inactive. As to `CC(=O)N1CCCN(c2ncnc3c2CN(C2CCNCC2)C(=O)CN3C)CC1`, the molecule was called inactive. With `CC(=O)Nc1ccc(C(=O)N2C3CCC2CN(C(C)C)C3)cc1`, the result was inactive. Consider `O=C(c1cn2c(n1)CN([S+](=O)([O-])c1cccc(C(F)(F)F)c1)CC2)N1CCOCC1`, for which the outcome was inactive. As to `Cc1ccc(CN2CC3ON=C(C(=O)O)C3C2)cc1` (stereo not given), the result was inactive. With `CNC(C)c1cccc(OC)c1` (stereo not given), the outcome was inactive. On to `CC(=O)NCC(=O)N1Cc2ccccc2CC2(CCCN(CC3CCNC3)C2)C1` (stereo not given), for which the result was inactive.

Regarding `O=C1NCc2ccccc2CC12CCN(Cc1ccc(-c3ccccc3)cc1)CC2`, the call was inactive. In the case of `CN1CC(=O)N(C2CCCNC2)Cc2c(NCCO)ncnc21` (stereo not given), the result was inactive.

In the case of `O=C1c2ccccc2CN1C1CCN(Cc2cccc3ccccc23)CC1`, the result was inactive.

Turning to `NCC(=O)N1Cc2ccccc2CC12CCCN(C(=O)c1ccccc1)C2` (stereo not given), the call was inactive. To `CC(=O)NC1CC2(CCN(C(=O)CCCNC(=O)OC(C)(C)C)CC2)Oc2ccccc21` (stereo not given) belongs “inactive”.

On to `Cn1nc(C2CCCNC2)c2c(C(=O)NC3CC3)cc(C3CC3)nc21` (stereo not given), for which the call was inactive. As for `CN1CC(=O)N(C2CCCNC2)Cc2c(NC3CCCCC3)ncnc21` (stereo not given), the call was inactive. Regarding `Cc1ccc(C(=O)N2CCCC3(CC(c4cccnc4)=NO3)C2)cc1` (stereo not given), the molecule was classed as inactive. Next, `Cc1ccc(C(=O)N2CCC(N3Cc4ccccc4C3=O)CC2)cc1`: “inactive”; `Cn1nc(C2CCCN2)c2c(C(=O)NCc3ccc(F)cc3)cc(C3CC3)nc21` (stereo not given): “inactive”. To `O=C1NC2(Cc3ccccc31)CN(C(=O)c1ccccc1)C2` belongs “inactive”; to `O=C1NC(=NC2CCCC2)C2(CCCN([S+](=O)([O-])c3cccc(C(F)(F)F)c3)C2)N1c1cc(F)cc(F)c1` (stereo not given), “inactive”.

In the case of `O=C(c1cc(C2CC2)nc2onc(C3CCNCC3)c12)N1CCCCC1`, the outcome was inactive.

On to `CNC(C)c1c(F)cccc1F` (stereo not given), for which the molecule was called inactive. With `Cc1cc(C)c(CN2CCC3(Cc4ccccc4CNC3=O)C2)c(C)c1` (stereo not given), the result was inactive. In the case of `COCCNC(=O)c1cc(C)nc2onc(C3CCCNC3)c12` (stereo not given), the call was inactive. Next, `C[S+](=O)([O-])N1Cc2ccccc2CC2(CCN(CC3CCNC3)CC2)C1` (stereo not given): “inactive”.

On to `O=C(c1ccccc1F)N1CCn2c(nnc2C2CCNCC2)C1`, for which the outcome was inactive. Next, `O=C1NC2(Cc3ccccc31)CN(C(=O)c1cccc3c1OC(F)(F)O3)C2`: “inactive”; `COc1cccc(N2C(=O)NC(=NC3CCCC3)C23CCCN(CC2CC2)C3)c1` (stereo not given): “inactive”. Consider `CN1CCN(CC2(N)CCCCC2)CC1`, for which the call was inactive. As for `O=C(N1CCOCC1)N1CCn2c(nnc2-c2cncc(Br)c2)C1`, the result was inactive. As to `NCc1cccc(-c2ccc(F)cc2F)c1`, the result was inactive. Turning to `CN1CC(=O)N(C2CCNCC2)Cc2c(NC3CCCCCC3)ncnc21`, the molecule was called inactive. With `O=Cc1cccc(-c2cncc(C(=O)O)c2)c1`, the molecule was classed as inactive. For `O=C(c1ccc(C(F)(F)F)cc1)N1CCc2nc(C3CC3)nc(-c3ccc(Cl)cc3)c2C1`, the call was inactive. For the molecule `O=C1NCc2ccccc2CC12CCN(C/C=C/c1ccccc1)CC2`, the result was inactive. Next, `O=C(c1ccccc1)N1CCCC2(CC(c3cccnc3)=NO2)C1` (stereo not given): “inactive”; `CC(C)c1nc2c(c(-c3ccc(Cl)cc3)n1)CCN(Cc1cccc3ccccc13)CC2`: “inactive”. On to `COc1ccc(F)cc1-c1ccccc1C=O`, for which the molecule was called inactive. Regarding `COc1ccc(-c2nc(C3CC3)nc3c2CN(C(=O)c2ccccc2)CC3)cc1`, the result was inactive. As for `CN1CC(=O)N(C2CCCNCC2)Cc2c1ncnc2N1CCN(c2ccccn2)CC1` (stereo not given), the molecule was called inactive. In the case of `CN1CC(=O)N(C2CCNCC2)Cc2c1ncnc2N1CCCC(O)C1` (stereo not given), the molecule was classed as inactive.

Regarding `COc1ccc(CC(=O)N2Cc3ccccc3CC23CCCN(C(=O)CCCN)C3)cc1` (stereo not given), the outcome was inactive.

With `CCOCCCNc1ncnc2c1CN(C1CCNCC1)C(=O)CN2C`, the call was inactive.

Regarding `COc1cccc(N2C(=O)NC(=NC3CCCCC3)C23CCCN([S+](=O)([O-])c2cccs2)C3)c1` (stereo not given), the result was inactive. As for `COc1cccc([S+](=O)([O-])N2CCn3c(nn(-c4ccc(Cl)cc4)c3=O)C2)c1`, the call was inactive. With `Cc1cc(Cl)ccc1NC1CN(C(=O)OC(C)(C)C)C1`, the molecule was classed as inactive.

For the molecule `O=C(O)c1cccc(-c2ccc(OC(F)(F)F)cc2)c1`, the call was inactive. Turning to `Cc1cccc(CN2CCCC23Cc2ccccc2CNC3=O)c1` (stereo not given), the molecule was called inactive. Next, `COc1cccc(N2C(=O)NC(=NC3CCCCC3)C23CCCN(Cc2cccnc2)C3)c1` (stereo not given): “inactive”; `O=C1NCc2ccccc2CC12CCN(Cc1ccnc3ccccc13)C2` (stereo not given): “inactive”. For `CN1CC(=O)N(C2CCCNCC2)Cc2c1ncnc2N1CCC(C#N)CC1` (stereo not given), the molecule was classed as inactive. `CN1CC(=O)N(C2CCCNCC2)Cc2c1ncnc2N1CCCC(O)C1` (stereo not given): the molecule was classed as inactive.

`NCC(=O)N1CCC2(CC1)CN(C(=O)c1ccc(Cl)cc1)CCO2`: the call was inactive. For `CN(C)CCCC(=O)N1Cc2ccccc2CC2(CCCCN2Cc2ccccc2)C1` (stereo not given), the call was inactive. On to `O=C1NCc2ccccc2CC12CCN(Cc1ccc(F)cc1F)CC2`, for which the molecule was called inactive.

As for `O=C(N1CCCC1)N1CCCC(c2nnc3n2CCNC3)C1` (stereo not given), the call was inactive. Turning to `O=C1NCc2ccccc2CC12CCCN2Cc1ccsc1` (stereo not given), the call was inactive. To `CN1CC(=O)N(C2CCCNC2)Cc2c(NCC(C)(C)C)ncnc21` (stereo not given) belongs “inactive”. As for `CN(C)CCCC(=O)N1Cc2ccccc2CC2(CCCCN2CC2CCNCC2)C1` (stereo not given), the molecule was called inactive. Turning to `COc1ccc(CN2CCCCC23Cc2ccccc2CNC3=O)c(OC)c1` (stereo not given), the result was inactive. Consider `O=C(c1ccc2c(c1)OCO2)N1CCCC2(CC(c3ccccc3)=NO2)C1` (stereo not given), for which the call was inactive. Regarding `CC(=O)NCCCC(=O)N1CCOC2(CCN(C(=O)CCCN)CC2)C1`, the molecule was called inactive. Next, `O=C(NCc1ccncc1)c1cc(C2CC2)nc2c1c(C1CCCN1)nn2-c1ccccc1` (stereo not given): “inactive”; `NCc1cccc(-c2ccccc2F)c1`: “inactive”. Take `CN(C)c1ccc(CN2CCn3c(nnc3C3CCNCC3)C2)cc1`: the molecule was classed as inactive. Regarding `O=C(O)CCCC(=O)N1Cc2ccccc2CC2(CCCN(Cc3ccccn3)C2)C1` (stereo not given), the molecule was classed as inactive.

Turning to `O=C1NCc2ccccc2CC12CCN(Cc1ccc(F)cc1O)C2` (stereo not given), the molecule was classed as inactive.

For the molecule `O=C(NCc1ccc(Cl)nc1)c1cnn2c1CN(C(=O)c1ccccc1)CC2`, the result was inactive. Regarding `Cc1ccc(-c2cccc(CN3CCCC(c4nc5ccc(F)cc5c(=O)[nH]4)C3)c2)c(C)c1` (stereo not given), the molecule was called inactive.

In the case of `CN1CC(=O)N(C2CCCNCC2)Cc2c(NCc3cccs3)ncnc21` (stereo not given), the outcome was inactive. `CC(C)CCN1CCn2c(nn(-c3ccc(Cl)cc3)c2=O)C1`: the molecule was called inactive.

In the case of `COc1ccc(-c2cc(C(=O)NC3CCNCC3)c3c(C4CCCN4)noc3n2)cc1` (stereo not given), the call was inactive. Consider `COc1ccc(CC(=O)N2Cc3ccccc3CC23CCCN([S+](C)(=O)[O-])C3)cc1` (stereo not given), for which the outcome was inactive.

For `Cc1cc(C(=O)NC2CCCC2)c2c(C3CCNC3)noc2n1` (stereo not given), the call was inactive. With `COc1ccc(CN2CCCC23Cc2ccccc2CNC3=O)cc1OC` (stereo not given), the molecule was classed as inactive.

Take `Cc1cc(C(=O)N2CCC(F)CC2)c2c(C3CCCN3)noc2n1` (stereo not given): the molecule was called inactive.

On to `CC(C)C(=O)N1Cc2ccccc2CC2(CCCCN2CC2CCNC2)C1` (stereo not given), for which the molecule was called inactive. As for `CC(=O)NCCC(=O)N1Cc2ccccc2CC2(CCCN2CC2CCNC2)C1` (stereo not given), the molecule was called inactive.

`CCc1ccc(CN2CCC3(CC2)Cc2ccccc2CNC3=O)s1`: the molecule was called inactive. For the molecule `CCOC(=O)C1CC1CN1CCCC2(Cc3ccccc3CNC2=O)C1` (stereo not given), the molecule was called inactive. For the molecule `O=C1NCc2ccccc2CC12CCN(Cc1cccc(F)c1F)CC2`, the molecule was called inactive.

For `CN1CC(=O)N(C2CCCNCC2)Cc2c(NCCCO)ncnc21` (stereo not given), the result was inactive. In the case of `NCc1cccc(-c2ccsc2)c1`, the result was inactive. As to `Cc1cc(C)cc(CN2CCC3(Cc4ccccc4CNC3=O)C2)c1` (stereo not given), the call was inactive. As for `NCC(=O)N1CCC2(CC1)CN(C(=O)Cc1cccc(Cl)c1)CCO2`, the outcome was inactive.

Take `O=C(N1CCCCC1)N1CCCC1c1nnc2n1CCNC2` (stereo not given): the molecule was classed as inactive.

As for `O=C1NCc2ccccc2CC12CCCN2Cc1ccc(Cl)cc1` (stereo not given), the result was inactive.
